# Publication PMC11447256
# What was measured:
# Coatomer subunit gamma-1 = Coatomer subunit gamma-1 (UniProt Q9Y678); test: cross-linking mass spectrometry
# [1] = molecular target: T-complex protein 1 subunit delta (UniProt P50991); test: co-fractionation; cross-linking mass spectrometry
# Protein S100-A10 = Protein S100-A10 (UniProt P60903); test: cross-link between two proteins; cross-linking mass spectrometry
# [2] = molecular target: Phosphoglycerate kinase 2 (UniProt P07205); test: co-fractionation; co-fractionation; cross-linking mass spectrometry
# Sequence of Phosphoglycerate kinase 2 (P07205 whole entry): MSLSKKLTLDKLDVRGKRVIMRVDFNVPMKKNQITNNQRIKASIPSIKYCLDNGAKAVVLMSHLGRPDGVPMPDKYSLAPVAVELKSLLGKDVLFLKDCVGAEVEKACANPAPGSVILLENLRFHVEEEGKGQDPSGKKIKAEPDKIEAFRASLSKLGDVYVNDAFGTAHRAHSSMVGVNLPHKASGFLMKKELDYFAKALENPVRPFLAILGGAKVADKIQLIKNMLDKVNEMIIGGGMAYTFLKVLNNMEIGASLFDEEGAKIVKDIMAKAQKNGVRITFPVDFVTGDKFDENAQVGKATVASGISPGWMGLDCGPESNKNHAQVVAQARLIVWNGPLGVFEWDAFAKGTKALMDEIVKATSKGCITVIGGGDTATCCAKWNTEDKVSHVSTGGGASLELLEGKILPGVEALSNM
# [3] = molecular target: 26S proteasome non-ATPase regulatory subunit 5 (UniProt Q16401); test: cross-link between two proteins; cross-linking mass spectrometry; two-hybrid or complementation screen
# Sequence of 26S proteasome non-ATPase regulatory subunit 5 (Q16401 whole entry): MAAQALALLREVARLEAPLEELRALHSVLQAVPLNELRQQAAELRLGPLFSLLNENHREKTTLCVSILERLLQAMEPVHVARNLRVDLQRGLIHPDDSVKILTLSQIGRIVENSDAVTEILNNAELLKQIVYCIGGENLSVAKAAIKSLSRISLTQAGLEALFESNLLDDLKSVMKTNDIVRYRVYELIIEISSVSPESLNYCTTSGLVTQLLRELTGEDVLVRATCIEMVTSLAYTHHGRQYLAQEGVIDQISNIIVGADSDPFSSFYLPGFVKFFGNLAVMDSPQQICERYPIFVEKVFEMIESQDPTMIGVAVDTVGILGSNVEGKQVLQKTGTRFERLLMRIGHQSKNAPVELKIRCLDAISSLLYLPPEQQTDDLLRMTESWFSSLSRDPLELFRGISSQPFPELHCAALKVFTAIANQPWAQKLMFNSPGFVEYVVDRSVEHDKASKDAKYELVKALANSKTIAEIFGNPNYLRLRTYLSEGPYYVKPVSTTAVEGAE
# Sequence of Protein S100-A10 (P60903 whole entry): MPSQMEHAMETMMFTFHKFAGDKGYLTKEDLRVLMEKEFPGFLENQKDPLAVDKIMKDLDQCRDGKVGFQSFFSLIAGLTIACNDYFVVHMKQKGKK
# Sequence of T-complex protein 1 subunit delta (P50991 whole entry, stated change not applied, one chain of several): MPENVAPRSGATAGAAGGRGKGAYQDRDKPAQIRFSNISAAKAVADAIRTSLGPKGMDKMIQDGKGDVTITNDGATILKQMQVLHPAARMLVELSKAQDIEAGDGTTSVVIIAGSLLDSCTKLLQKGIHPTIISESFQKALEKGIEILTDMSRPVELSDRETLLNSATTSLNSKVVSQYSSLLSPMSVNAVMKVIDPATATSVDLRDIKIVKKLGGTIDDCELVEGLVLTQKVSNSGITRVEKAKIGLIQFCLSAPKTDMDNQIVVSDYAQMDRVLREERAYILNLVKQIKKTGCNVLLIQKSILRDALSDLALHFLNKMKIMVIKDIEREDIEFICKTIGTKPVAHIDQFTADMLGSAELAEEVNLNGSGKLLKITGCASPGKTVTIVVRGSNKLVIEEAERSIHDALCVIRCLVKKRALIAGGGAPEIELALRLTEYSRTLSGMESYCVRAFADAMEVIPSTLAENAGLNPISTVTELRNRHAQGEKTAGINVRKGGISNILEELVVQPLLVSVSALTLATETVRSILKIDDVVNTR
# Sequence of Coatomer subunit gamma-1 (Q9Y678 whole entry): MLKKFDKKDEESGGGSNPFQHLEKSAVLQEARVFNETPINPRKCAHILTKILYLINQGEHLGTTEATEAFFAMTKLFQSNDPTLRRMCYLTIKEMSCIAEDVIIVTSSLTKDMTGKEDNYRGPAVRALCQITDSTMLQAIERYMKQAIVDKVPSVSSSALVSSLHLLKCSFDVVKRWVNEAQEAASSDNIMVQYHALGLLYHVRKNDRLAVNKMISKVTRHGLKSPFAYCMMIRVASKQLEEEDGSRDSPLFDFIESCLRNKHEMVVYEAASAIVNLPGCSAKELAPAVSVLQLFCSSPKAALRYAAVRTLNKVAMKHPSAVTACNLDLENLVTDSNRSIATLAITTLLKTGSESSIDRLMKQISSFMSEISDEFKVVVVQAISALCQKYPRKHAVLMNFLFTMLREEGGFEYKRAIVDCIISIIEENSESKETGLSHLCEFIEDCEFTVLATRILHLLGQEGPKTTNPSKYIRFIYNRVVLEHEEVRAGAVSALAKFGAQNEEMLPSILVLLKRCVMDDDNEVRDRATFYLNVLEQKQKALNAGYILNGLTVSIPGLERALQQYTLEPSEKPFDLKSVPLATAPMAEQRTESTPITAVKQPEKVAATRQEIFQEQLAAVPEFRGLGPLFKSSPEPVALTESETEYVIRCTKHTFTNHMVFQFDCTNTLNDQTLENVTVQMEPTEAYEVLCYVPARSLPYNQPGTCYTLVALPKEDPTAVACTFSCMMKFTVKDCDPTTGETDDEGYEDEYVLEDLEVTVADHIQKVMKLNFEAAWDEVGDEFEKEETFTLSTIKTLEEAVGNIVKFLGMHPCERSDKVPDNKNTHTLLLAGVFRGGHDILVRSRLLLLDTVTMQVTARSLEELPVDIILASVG
substance,measurement,setting,value
"Coatomer subunit beta, P53618",listed as a hit,Coatomer subunit gamma-1,yes
"T-complex protein 1 subunit gamma, P49368",listed as a hit,[1],yes
"Putative annexin A2-like protein, A6NMY6",listed as a hit,Protein S100-A10,yes
"Phosphoglycerate kinase 1, P00558",listed as a hit,[2],yes
"26S proteasome regulatory subunit 7, P35998",listed as a hit,[3],yes
